Data reported in PubChem BioAssay AID1159580 (chemical genetic matrix, 2015).
About 2,000 (36%) of roughly 5,500 compounds were called active. About 18% were inconclusive and are not listed. Cut-off read from the data, not from the text of the source: active = normalized growth mostly below about 0.91 (no sharp cut-off); inconclusive = no clear call, values can overlap the other calls; inactive = mostly above about 0.92. The list shows a part of the results.

Experiment: chemical genetic growth profiling, strain panel (AID 1159580);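 note: tested at 20 µM; growth read once vehicle control cultures reached saturation at 30 °C; 1 = growth at the plate median or of vehicle wells; lower values mean less growth of the strain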
Settings: S. cerevisiae deletion strains, growth OD
[1] = locus YDL101C, strain DUN1, stronger effect = lower value
[2] = locus YHR030C, strain SLT2, stronger effect = lower value

Measured: normalized growth

COC(=O)C(Cc1c[nH]c2ccccc12)NC(=O)c1c(Cl)cccc1Cl (configuration not stated)
inactive: locus YAL013W, strain DEP1, stronger effect = lower value 1 | locus YBR229C, strain ROT2, stronger effect = lower value 0.992 | [1] 0.993 | locus YDR150W, strain NUM1, stronger effect = lower value 0.993 | locus YEL061C, strain CIN8, stronger effect = lower value 1.01 | locus YGR078C, strain PAC10, stronger effect = lower value 0.994 | [2] 0.97 | locus YHR087W, strain rtc3, stronger effect = lower value 0.985 | locus YJR043C, strain POL32, stronger effect = lower value 1 | locus YJR075W, strain HOC1, stronger effect = lower value 0.994 | locus YLR039C, strain RIC1, stronger effect = lower value 0.996 | locus YLR058C, strain SHM2 (second series), stronger effect = lower value 1.01 | locus YLR085C, strain ARP6, stronger effect = lower value 0.981 | locus YLR262C, strain YPT6, stronger effect = lower value 1 | locus YML094W, strain GIM5, stronger effect = lower value 1 | locus YMR219W, strain ESC1, stronger effect = lower value 1 | locus YMR263W, strain SAP30, stronger effect = lower value 0.994 | locus YMR307W, strain GAS1, stronger effect = lower value 0.915 | locus YNL153C, strain GIM3, stronger effect = lower value 0.993 | locus YNL298W, strain CLA4 (second series), stronger effect = lower value 1 | locus YNL322C, strain KRE1, stronger effect = lower value 0.99 | locus YNR030W, strain Alg12, stronger effect = lower value 0.999 | locus YOL006C, strain TOP1, stronger effect = lower value 0.937 | locus YPL055C, strain LGE1, stronger effect = lower value 0.988 | locus YPL241C, strain CIN2, stronger effect = lower value 0.999 | locus YPR135W, strain CTF4, stronger effect = lower value 0.963

CC(C)c1cccc(C(C)C)c1OC(=O)NC(=O)c1c(Cl)cccc1Cl
inactive: locus YAR019C, strain CDC15, stronger effect = lower value 0.98 | locus YBL105C, strain PKC1, stronger effect = lower value 0.984 | locus YBR135W, strain CKS1, stronger effect = lower value 0.983 | locus YBR136W, strain MEC1, stronger effect = lower value 0.989 | locus YBR160W, strain CDC28, stronger effect = lower value 0.985 | locus YDL017W, strain CDC7, stronger effect = lower value 0.985 | locus YDL028C, strain MPS1, stronger effect = lower value 0.989 | [1] 0.971 | locus YDL108W, strain KIN28, stronger effect = lower value 0.985 | locus YDL132W, strain cdc53, stronger effect = lower value 0.985 | locus YDL214C, strain PRR2, stronger effect = lower value 0.974 | locus YDR052C, strain DBF4, stronger effect = lower value 0.978 | locus YDR054C, strain cdc34, stronger effect = lower value 0.977 | locus YDR226W, strain ADK1, stronger effect = lower value 0.975 | locus YDR477W, strain SNF1, stronger effect = lower value 0.982 | locus YER123W, strain YCK3, stronger effect = lower value 0.942 | locus YER133W, strain GLC7, stronger effect = lower value 0.983 | locus YFL009W, strain cdc4, stronger effect = lower value 0.99 | locus YFL029C, strain CAK1, stronger effect = lower value 0.979 | locus YFR003C, strain YPI1, stronger effect = lower value 0.982 | locus YFR019W, strain FAB1, stronger effect = lower value 0.969 | locus YFR028C, strain CDC14, stronger effect = lower value 0.988 | locus YGR040W, strain KSS1, stronger effect = lower value 0.979 | locus YGR052W, strain FMP48, stronger effect = lower value 1.01 | locus YGR092W, strain DBF2, stronger effect = lower value 0.992 | [2] 0.966 | locus YHR079C, strain IRE1, stronger effect = lower value 0.911 | locus YHR082C, strain KSP1, stronger effect = lower value 1.04 | locus YHR205W, strain SCH9, stronger effect = lower value 0.945 | locus YIL147C, strain SLN1, stronger effect = lower value 0.988 | locus YJL095W, strain BCK1, stronger effect = lower value 0.956 | locus YJL128C, strain PBS2, stronger effect = lower value 0.928 | locus YJL157C, strain FAR1, stronger effect = lower value 0.957 | locus YJR016C, strain ILV3, stronger effect = lower value 0.985 | locus YJR066W, strain TOR1 (second series), stronger effect = lower value 0.945 | locus YJR066W, strain TOR1, stronger effect = lower value 1.03 | locus YKL048C, strain ELM1, stronger effect = lower value 0.986 | locus YKL067W, strain YNK1, stronger effect = lower value 0.966 | locus YKL101W, strain HSL1, stronger effect = lower value 0.956 | locus YKL193C, strain SDS22, stronger effect = lower value 0.99 | locus YKL203C, strain TOR2, stronger effect = lower value 1.01 | locus YLR113W, strain HOG1, stronger effect = lower value 0.866 | locus YLR133W, strain CKI1, stronger effect = lower value 0.96 | locus YLR403W, strain SFP1, stronger effect = lower value 0.962 | locus YML070W, strain DAK1, stronger effect = lower value 0.972 | locus YMR001C, strain CDC5, stronger effect = lower value 0.986 | locus YMR205C, strain PFK2 (second series), stronger effect = lower value 0.98 | locus YMR277W, strain FCP1, stronger effect = lower value 0.986 | locus YNL006W, strain LST8, stronger effect = lower value 0.982 | locus YNL020C, strain ARK1, stronger effect = lower value 0.957 | locus YNL161W, strain CBK1, stronger effect = lower value 0.976 | locus YNL183C, strain NPR1, stronger effect = lower value 0.979 | locus YNL207W, strain RIO2, stronger effect = lower value 0.98 | locus YNL222W, strain SSU72, stronger effect = lower value 0.987 | locus YNL307C, strain MCK1 (second series), stronger effect = lower value 0.958 | locus YOL078W, strain AVO1, stronger effect = lower value 0.985 | locus YOL136C, strain PFK27, stronger effect = lower value 0.945 | locus YOR061W, strain CKA2, stronger effect = lower value 0.972 | locus YOR119C, strain RIO1, stronger effect = lower value 1.04 | locus YOR231W, strain MKK1, stronger effect = lower value 0.945 | locus YOR329C, strain SCD5, stronger effect = lower value 0.971 | locus YPL031C, strain PHO85, stronger effect = lower value 0.954 | locus YPL153C, strain RAD53, stronger effect = lower value 0.984 | locus YPL204W, strain HRR25, stronger effect = lower value 0.943 | locus YPL209C, strain IPL1, stronger effect = lower value 0.991 | locus YPL256C, strain CLN2, stronger effect = lower value 0.919 | locus YPR025C, strain CCL1, stronger effect = lower value 0.982 | locus YPR106W, strain ISR1, stronger effect = lower value 0.978 | locus YPR111W, strain DBF20, stronger effect = lower value 0.96 | strain NNK1, stronger effect = lower value 0.962 | strain TSCII, stronger effect = lower value 0.978
